The results in this text go back to PubChem BioAssay AID743279 (National Center for Advancing Translational Sciences (NCATS), 2014).

Among all 360,000 compounds or so, about 17,000 (4.7%) were called active. About 5% were inconclusive and are not listed. What follows is part of a selection rich in actives, with near analogues and random picks from the rest. Values without a mark were called inactive. No stated cut-off is given here; in the data, active means activity change below about -50%; inconclusive means mostly about -30% to -49%; inactive means weaker than that.
On the % scale 0 is the no-effect control and ±100 the full control effect.

A short description of this experiment: qHTS for Inhibitors of Inflammasome Signaling: IL-1-beta AlphaLISA Primary Screen. To be noted: THP-1 LPS/ATP IL-1B secretion, 16 h; at 57.5 µM, stronger effect = lower value. The method, boiled down: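 THP-1 cells pretreated 1 hr with compounds (up to 57.5 uM final), then stimulated with LPS (250 ng/mL final) plus ATP (1.25 mM final); secreted IL-1B measured by AlphaLISA after 16 hr, decreased signal indicating inhibition.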
In general terms: Quantitative high-throughput screening tests each substance at several concentrations.
Take `C/C(=N\Nc1ccccc1)c1cccs1`: the activity change was 40.5%.
Next, `Cc1ccc(SC(=O)COc2ccc(C)c(C)c2)cc1`: -70% (active); `COc1cccc(CNC(=O)[C@@H]2CCCN2C(=O)[C@@H]2CCCN2C(=O)c2ccccc2)c1`: 0%; `CC(C)(C)c1ccc(C(=O)NNC(=O)Cc2ccccc2)cc1`: 0.0784%.
Next, `CC1(c2cccc(Br)c2)NC(=O)N(CC(=O)NCCC2=CCCCC2)C1=O` (centres undefined): 1.79%; `O=C(Nc1ccc2ccccc2c1)Nc1ccc2snnc2c1`: -98.9% (active); `Cc1ccc(S(=O)(=O)N2CCC(C(=O)NCCC3=CCCCC3)CC2)cc1C`: -2.64%.
Consider `Cc1nc(C(F)(F)F)ccc1C(=O)N1CCC1(C)C(=O)NS(=O)(=O)c1ccccc1Cl` (centres undefined), for which the activity change was 27.9%.
For `COc1cc(Cn2c3ccc(NC(=O)CC(C)c4ccccc4)cc3c(=O)n2C)ccc1F` (centres undefined), the activity change is -18%.
Take `COc1ccc(CC(N)c2csc(NC(=O)Nc3ccc(C(C)C)cc3)n2)cc1` (centres undefined): the activity change was -108% (active).
Then `O=C(NCc1ccc(F)cc1)c1cc(C2CCCCN2C(=O)C2CCCCC2)on1` (centres undefined), with -0.0267%; and `CN(CC(=O)NCCc1ccc(F)cc1)CC(=O)Nc1ccc(F)c(F)c1F`, with -12.2%.
Next, `C#CCOCCOCCOCCNc1nc(N2CCN(C(=O)CCCCCCCCCCNC(=O)[C@H](CCCCN)n3cc(C)nn3)CC2)nc(N2CCN(C(=O)CCCCCCCCCCNC(=O)[C@H](CO)n3cc(CCCSC)nn3)CC2)n1`: -81.7% (active); `CCCCNC1(C#N)CCN(Cc2ccccc2)CC1`: 9.53%.
For the molecule `O=C(CSc1nc(Nc2ccccc2)nc(N2CCOCC2)n1)Nc1cc(Cl)ccc1O`, the activity change is -58.1% (active).
Then `CCOC(=O)[C@]12CCC=C1N(Cc1cccc3ccccc13)C(=O)[C@H](CC(=O)NCc1cccc(C(F)(F)F)c1)C2`, with -21.1%; and `CCN(CC)CCCN1C(=O)C(=O)/C(=C(/O)c2c(C)nc3ccccn23)C1c1ccc(C)o1` (centres undefined), with -3.42%; and `COC(=O)Cc1ccc(OC2(C)CCN(Cc3ccc4c(c3)OCCO4)C2)cc1` (centres undefined), with 12.5%.
With `COc1cc(CNC2CCCC2)c(Br)cc1OCc1ccccc1`, the activity change was -92.7% (active).
Turning to `CN1CCN(C(=O)c2ccc(-c3cc4nc(NCc5cccnc5)n(C)c(=O)c4s3)cc2)CC1`, the activity change was -15.2%.
Then `CN(c1ccccc1)S(=O)(=O)c1ccc(C(=O)NCc2cccnc2)cc1`, with 12%; and `CC(=NNC(=S)N1CCCCCC1)c1ccccn1`, with -106% (active).
Next, `CN(C)C(CNC(=O)c1ccc(OCc2cn3ccccc3n2)cc1)c1ccco1` (centres undefined): 3.62%; `CC(C)Cc1nnc(NC(=O)CCc2ccccc2)s1`: 8.78%; `CCc1nc2ccc(C(=O)NCCNC(C)=O)cn2c1N(CC)Cc1cccc(Br)c1`: 27.3%.
On to `COCCNC(=O)CN(Cc1ccco1)C(=O)CCC(=O)Nc1nccs1`, for which the activity change is -4.97%.
Consider `COCCN(C(=O)C(C)N1C(=O)c2ccccc2C1=O)c1c(N)n(CC(C)C)c(=O)[nH]c1=O` (centres undefined), for which the activity change is 13.1%.
For the molecule `Cc1nc2c(OCC(=O)C(C)(C)C)cccn2c1N(C)Cc1cccs1`, the activity change is -25.2%.
As for `O=C1CCCN1CCCNC(=S)Nc1ccc(F)c(Cl)c1`, the activity change is 4.41%.
With `Cc1cc2c(cc1C)NC1(C[C@H]3CCC(=O)N4CC[C@@H](C1)[C@@H]34)C(=NC(C)(C)CC(C)(C)C)N2` (some centres undefined), the activity change is 1.01%.
Then `CC1CCCCN1CCCNC(=O)Cn1ncc2c([nH]c3ccccc32)c1=O` (centres undefined), with 14.3%.
Take `O=C(Nc1ccc2c(c1)OCCO2)c1ccoc1`: the activity change was -12.9%.
As to `N#CCSc1nc2ccc(N3CCOCC3)cc2c(=O)n1CCc1ccccc1`, the activity change was -50.9% (active).
Then `CCOC(=O)CCCNC(=O)COC(=O)/C=C/c1ccc2c(c1)OCO2`, with -11.7%; and `Cc1c(C(C)(C)O)[nH]c2ccc(C#N)cc12`, with 38.6%.
Next, `COc1ccc(C(C)=O)cc1CN1C(=O)NC2(CCCCC2C)C1=O` (centres undefined): -5.22%.
Then `CC(C)Cn1cc(-c2cncc3nccn23)cn1`, with -7.82%; and `CCCCCCCCCCOC(=O)Cn1c(COc2ccc(C)cc2)[n+](C)c2ccccc21`, with -90.4% (active); and `CN(Cc1ccc(C(F)(F)F)cc1)C(=O)[C@H]1O[C@@H](n2cnc3c(N)ncnc32)[C@H](O)[C@@H]1O`, with -14.1%.
As to `CCc1nc2c(OCCOc3ccccc3)cccn2c1N(C)C(=O)c1ccccc1F`, the activity change was -0.777%.
Next, `Cc1ccc(S(=O)(=O)N2CCC(=O)N([C@H](COCc3ccccc3)C(C)C)CC2)cc1`: 29.8%; `CCC(C)N1C(=O)S/C(=C/c2ccc(Sc3nc4ccccc4[nH]3)o2)C1=O` (centres undefined): -96.1% (active); `Cc1c(C(=O)Nc2ccccc2)sc2nc3n(c(=O)c12)CCCCC3`: -7.47%.
For the molecule `Cc1ccccc1-c1nc(NC(C)C)nc2cc(-c3ccccc3)sc12`, the activity change was 19.3%.
Take `CCN(CC(=O)NCCCN1CCOCC1)S(=O)(=O)c1cc(Cl)ccc1Cl`: the activity change is -11.7%.
Then `COc1ccc(-c2cc(C(=O)N(C)Cc3ccc(OC)c(OC)c3OC)c3ccccc3n2)cc1OC`, with -13.9%; and `CCCS(=O)(=O)C(=C1Nc2ccccc2N1)S(=O)(=O)CCC`, with 3.44%.
Take `CCN1/C(=C/C(=S)Nc2ccccc2)Sc2ccccc21`: the activity change was -101% (active).
Then `CC(=O)c1c(N2CCOCC2)nc(=S)n(Cc2ccccc2)c1C`, with 30.6%.
